Assay outcomes from PubChem BioAssay.
Hits are enriched below; roughly 19% of the tested compounds scored in any of these assays.
HT1080 IDH1KD tx: qHTS for induction of synthetic lethality in tumor cells producing 2HG: qHTS for the HT-1080-IDH1KD cell line | AID 686971, 2013 | Potency, µM (series often up to 46.1 µM), for inactives: at the highest dose activity, negative = toxicity, usual class: cytotoxic | HT-1080 IDH1 knockdown viability, ATP luminescence, 48 h | hit rate 2% among 360,000;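 note: potency is the fitted concentration of half-maximal effect; 0% = DMSO wells and -100% = cell-free medium wells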
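Using the IDH1-knockdown HT-1080 line run in the same batch and compound series as the NT line, viability after 48 h at 37 °C was determined by CellTiter-Glo luminescence and expressed as % activity.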
ELG1 DNA repair: qHTS screen for small molecules that inhibit ELG1-dependent DNA repair in human embryonic kidney (HEK293T) cells expressing luciferase-tagged ELG1. hit rate 2.3% among 330,000. AID 504467, 2011. Potency, µM (highest dose often 46.1 µM), for the others: at the highest dose activity change, negative = inhibition, hits mostly inhibitors. HEK293T ELG1-luciferase reporter, luminescence, 16 h; DNA damage induced by 5-fluorouridine; note: potency is the fitted concentration of half-maximal effect; nearly all actives have a fitted effect of over 55% in size
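Luminescence from the luciferase reporter, measured 30 min after ONE-Glo reagent at room temperature, was the read-out. Beforehand, 2,000 cells per well were exposed for 16 hr at 37 °C to 5-fluorouridine together with compound or vehicle.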
DT40 TDP1 CPT: qHTS for Inhibitors of human tyrosyl-DNA phosphodiesterase 1 (TDP1): qHTS in cells in presence of CPT. chicken DT40 Tdp1-/-;hTDP1 cells + 20 nM CPT, ATP luminescence, 48 h. Potency, µM (top dose mostly 46.2 µM), for the others: at the top dose activity change, negative = growth inhibition, most hits filed as inhibitors. hit rate 12% among 420,000. AID 686979, 2013; note: potency is the fitted concentration of half-maximal effect; nearly all actives have a fitted effect of over 55% in size
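Chicken DT40 Tdp1-/- cells stably complemented with human TDP1 were seeded at 400 cells/well in medium containing 20 nM camptothecin, exposed to pin-transferred compounds, and grown at 37 °C for at least 48 hr. Viability was read as ATP luminescence.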
IL1B secr inh: qHTS for Inhibitors of Inflammasome Signaling: IL-1-beta AlphaLISA Primary Screen; activity change, % at 57.5 µM; hit rate 4.7% among 360,000; THP-1 LPS/ATP IL-1B secretion, AlphaLISA, 16 h; hits give low values; AID 743279, 2014; in the data active = activity change below about -50%; inconclusive = mostly about -30% to -49%
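THP-1 cells pretreated 1 hr with compounds (up to 57.5 uM final), then stimulated with LPS (250 ng/mL final) plus ATP (1.25 mM final); secreted IL-1B measured by AlphaLISA after 16 hr, decreased signal indicating inhibition.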
HT1080NT lethal: qHTS for induction of synthetic lethality in tumor cells producing 2HG: qHTS for the HT-1080-NT fibrosarcoma cell line; HT-1080-NT fibrosarcoma viability, CellTiter-Glo ATP luminescence, 48 h; Potency, µM (top dose mostly 46.1 µM), for the others: at the highest dose activity, negative = less viability, actives largely listed as cytotoxic; hit rate 1.6% among 360,000; AID 686970, 2013;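 note: NT is the 2HG producing partner of a matched IDH1 knockdown line; potency is the fitted concentration of half-maximal effect; 0% = DMSO-treated cells and -100% = media-only wells without cells; nearly all actives have a fitted effect of over 55% in size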
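A 48-hour cytotoxicity screen used HT-1080-NT cells plated 2 hours before compound delivery. ATP-based CellTiter-Glo luminescence measured viability, normalized to DMSO and no-cell controls.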
TDP1 cell noCPT: qHTS for Inhibitors of human tyrosyl-DNA phosphodiesterase 1 (TDP1): qHTS in cells in absence of CPT. DT40 Tdp1-/- hTDP1 cells, no CPT, ATP luminescence, 48 h. Potency, µM (doses to about 46.2 µM), for inactives: top-dose activity change, negative = growth inhibition, actives largely listed as inhibitors. hit rate 15% among 420,000. AID 686978, 2013; note: potency is the fitted concentration of half-maximal effect; nearly all actives have a fitted effect of over 55% in size
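DT40 Tdp1-/-;hTDP1 cells, no CPT (DMSO vehicle only), 400 cells/well; compounds pin-transferred; ≥48 hr, 37 °C; CellTiter-Glo 30 min RT dark, luminescence read.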
* marks the source's active call; other numbers are inactive results; i = inactive; ? = inconclusive; · = not tested or not shown; ! = not confirmed by another sample; [ ] = another dose, or the depositor's remark. Unless noted, calls come from the whole dose curve; as a rule, active = well fitted curve in the direction sought with a large enough effect; inconclusive = small, poorly fitted or top-dose-only effect, or another doubt; inactive = no such curve, though single readings can be large; an effect the other way counts as inactive or inconclusive. Unless noted, % is set by controls: 0 for no effect and ±100 for the full control effect.

SMILES | HT1080 IDH1KD tx | ELG1 DNA repair | DT40 TDP1 CPT | IL1B secr inh | HT1080NT lethal | TDP1 cell noCPT
N#Cc1c(N)sc2c1CCN(CCc1ccccc1)C2 | -8% | 5% | 18µM* | 1 | -2% | ?
CN(C)c1ccc(C(=O)N2CCCC(Cn3cc(C(=O)N4CCCC4)nn3)C2)cc1 (stereo not given) | · | · | 1% | · | · | -11%
Cc1ccc(C)c(OCCC(=O)OCC(=O)Nc2cccnc2Cl)c1 | -6% | · | 15µM* | -8 | -2% | ?
O=C(OCC(=O)N1CCN(c2ccccc2)CC1)c1ncc(Cl)c(Cl)c1Cl | 20% | 3% | -8% | -17 | 17% | -12%
COc1ccc(CNC(=O)C(CCSC)NS(=O)(=O)c2ccc3c(c2)oc(=O)n3C)cc1 (stereo not given) | · | · | -16% | · | · | -12%
C=CCn1c(=O)n2ncnc2c2c3c(sc21)CCCC3 | 7% | -17% | -17% | 0 | 0% | ?
OCCOCCNc1ncnc2nc[nH]c12 | -1% | 7% | -2% | -26 | 0% | -6%
O=C(CNC(=O)c1cccc(F)c1)N/N=C/c1cc(Br)ccc1OCc1ccccc1 | -16% | ? | ? | -17 | -26% | ?
O=C(C1CCC(Cn2c(=O)c3sccc3n(Cc3cccc(F)c3)c2=O)CC1)N1CCOCC1 (stereo not given) | · | · | ? | · | · | 16µM*
CC(C)CC(Nc1ncnc2scc(-c3ccccc3)c12)C(=O)O (stereo not given) | -10% | 4% | -7% | 29 | -9% | -25%
COCCNc1ccnc(-c2c(C)noc2C)n1 | · | · | 9% | · | · | 5%
CCOc1cc(C2Nc3ccccc3C(=O)N2Cc2ccco2)ccc1OCc1ccccc1Cl (stereo not given) | · | · | 10µM* | · | · | 3.5µM*
CCN(CC)c1ccc(/C=N/Nc2ccc(C)cc2)c(O)c1 | -6% | ? | 12µM* | -7 | -7% | 12µM*
O=C(COc1ccc(F)cc1)N1CCCCCCC1 | 8% | 10% | -1% | 20 | 18% | -9%
CON=C1C[C@]2(C[C@@H]3C[C@@H](C/C=C(\C)C[C@@H](C)/C=C/C=C4\CO[C@@H]5[C@H](O)C(C)=C[C@@H](C(=O)O3)[C@]45O)O2)O[C@H](/C(C)=C/C(C)C)[C@H]1C | · | · | 4.2µM*! | · | · | 21µM*!
CCN(Cc1ccncc1)C(=O)c1cc(COc2c(F)cccc2F)on1 | 3% | -17% | ? | -5 | 21% | -30%
C=C1CCC(OC(C)=O)C2(C)CCC3C(C)C(=O)OC3C12O (stereo not given) | 3% | 9% | 0% | -8 | -2% | 0%
COc1ccc(NC(=O)CCN2CCN(c3ccccc3F)CC2)c(OC)c1 | 13% | -13% | -1% | 32 | 24% | -17%
NC(=O)C1CCN(C(=S)NCCc2ccccc2)CC1 | 6% | 3% | 5% | 2 | 0% | -1%
CN(C)Cc1ccccc1-c1nc(NC2CCNCC2)c2ccccc2n1 | · | · | 0.37µM* | · | · | 0.65µM*
CCOc1ccccc1OCCn1ncc2ccc(OC)c(OC)c2c1=O | 0% | ? | -25% | -10 | -1% | -19%
Cc1ccc(Nc2ccc(N3CCN(C(=O)c4cccc([N+](=O)[O-])c4)CC3)nn2)cc1 | · | · | ? | · | · | 16µM*
CC(=O)Oc1ccc(C(=O)Nc2ccccc2NC(=O)c2ccc(OC(C)=O)cc2)cc1 | 7% | 0% | -14% | 1 | -3% | -12%
CN(C(=O)c1nc(-c2ccccc2)n(-c2ccccc2)n1)C1CCS(=O)(=O)C1 (stereo not given) | 8% | 0% | -14% | -8 | ? | -19%
CCOC(=O)CSc1nc(-c2ccccc2)ns1 | -12% | ? | ? | 0 | 0% | ?
SMILES | HT1080 IDH1KD tx | ELG1 DNA repair | DT40 TDP1 CPT | IL1B secr inh | HT1080NT lethal | TDP1 cell noCPT
COc1cc(CCNC(=O)CCCn2c(=O)c3cccn3c3cccnc32)cc(OC)c1OC | 18% | -1% | ? | -9 | 10% | -26%
Oc1ccc2ccccc2c1CN1CCCCC1 | 0% | · | 21% | 13 | -2% | -12%
O=C(NCCc1ccc(O)c(O)c1)C1COc2ccccc2O1 (stereo not given) | ? | -19% | 13µM* | 29 | -9% | ?
CCOC(=O)c1c(CSC(=N)N)n(C)c2cc(Br)c(OC(C)=O)cc12 | ? | 18% | 16µM* | -102* | ? | 16µM*
NS(=O)(=O)c1ccc(Nc2nc(-c3ccc(O)cc3O)cs2)cc1 | 21% | -18% | -4% | -57* | 16% | -8%
CC(NC(=O)CN1C(=O)NC(Cc2ccccc2)(Cc2ccccc2)C1=O)C12CC3CC(CC(C3)C1)C2 (stereo not given) | ? | -12% | ? | -10 | 21µM* | ?
COc1ccc(S(=O)(=O)N2CCN(C)CC2)cc1NC(=O)c1ccccc1 | 2% | -4% | -10% | 12 | -9% | -12%
CCc1nc(SCc2ccccc2C)n[nH]1 | 16% | ? | -5% | -6 | 1% | ?
COc1ccc(C(=O)NCc2nnc(SCC(=O)N3CCCC3)o2)cc1OC | 14% | 1% | 12% | -55* | 6% | 11%
COc1cc2c(cc1OC)CN(C(=O)/C=C/c1cccs1)CC2 | 4.1µM* | 10% | 1.5µM* | 0 | 7.3µM* | 1µM*
CN(Cc1ccc(F)cc1)C(=O)c1cccc(OCc2ccccc2)c1 | -8% | -1% | ? | -54* | -13% | ?
Cn1c(=O)c2c(nc(NCCNC(=O)c3ccco3)n2Cc2ccccc2)n(C)c1=O | -17% | -15% | ? | 0 | -16% | ?
COc1ccc(N2CCN(C(CNC(=O)C(=O)NCc3ccc(C)cc3)c3cccnc3)CC2)cc1 (stereo not given) | · | · | 8.2µM* | · | · | 7.3µM*
